As usually defined, the inhibition is the relative decrease from the control value, in per cent.

Each structure is given as a SMILES string. Among all 300,000 compounds or so, about 2,700 (0.9%) were called active. The entries come from a sample that favours actives as a whole. A number with no mark means an inactive call.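 How the source made its calls: active means mean inhibition of at least 30% with at least half of replicates also reaching 30%; inconclusive means no clear call, values can overlap the other calls; inactive means the rest.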

For this assay, the target named is Golgi-associated PDZ and coiled-coil motif-containing protein (Homo sapiens) (UniProt Q9HD26). The experiment in a line: blockade of CAL PDZ-reporter peptide interaction – biochemical, fluorescence polarization, untagged CAL PDZ, HTS, primary screen (AID 602252).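 Further: 0% = DMSO neutral control and 100% = excess unlabeled competitor peptide PRC23.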 Conditions: purified CAL PDZ, TMR-peptide fluorescence polarization, 1 h; at 24.9 µM; hits give high values. On the technique in general: Fluorescence polarisation rises when a labelled molecule tumbles more slowly, as on binding a larger partner.
For the compound `Cc1cc(O)ccc1-c1cnc2ccccc2n1`, the inhibition was -0.904%. As for `Cc1ccccc1-n1nnc2c(=O)oc3ccccc3c21`, the figure is 0.078%; as for `COc1ccc2oc(N)nc2c1`, -0.189%. The value for `OC(CNCCc1ccc(Cl)cc1Cl)COc1ccccc1` (stereo unspecified) was 64.2% (active). On to `CC1CN(C(=O)c2ccc([N+](=O)[O-])s2)CC(C)O1` (stereo unspecified), for which the inhibition was 0.023%. With `CN(C)S(=O)(=O)c1cccc(NC(=O)Cc2ccsc2)c1`, the inhibition was 56.9% (active). As for `CCCN(CC(=O)NC(=O)NC1CCCCC1)CC(=O)Nc1cc(Cl)ccc1Cl`, the figure is -3.68%; as for `CS(=O)(=O)N1CCc2cc(C(=O)Nc3ccccc3Br)ccc21`, -1.26%. As for `Cc1ccc(C(=O)C[n+]2cc(-c3ccccc3)n3c2CCCCC3)cc1`, the figure is -2%; as for `O=C(CNCCO)NC12CC3CC(CC(C3)C1)C2`, 40.5% (active); as for `COc1ccc(CCNC(=O)COc2cc(C)cc3oc(=O)c(C)c(C)c23)cc1OC`, -1.33%. Consider `COc1cc(OC)cc(-c2cc3ccc(F)cc3cn2)c1`, for which the inhibition was -1.91%. Regarding `Clc1ccc(C[n+]2cc(-c3ccc(Cl)cc3)n3c2CCC3)cc1`, the inhibition was 36.9% (active). The value for `COc1ccc(CC(NC(C)=O)C(=O)NC2CCN(C(=O)C3CC3)CC2)cc1OC` (stereo unspecified) was 5.28%; that for `CSCC(NS(=O)(=O)c1ccc(C)cc1)C(=O)O` (stereo unspecified) was 2.04%. As for `Cc1nc2ccc(NC(=O)c3cccc(S(=O)(=O)N4CCOCC4)c3)cc2s1`, the figure is -4.38%.

Take `CCCCN1CC(COCc2ccccc2)OCCS1(=O)=O` (stereo unspecified): the inhibition was -4.9%.

Turning to `COc1ccccc1CNC(=O)c1ccc(Cl)c(S(=O)(=O)N2CCCC2)c1`, the inhibition is -2.41%. For the compound `COc1ccc(CNC(=O)C[C@H]2C[C@H](C(=O)N3CCOCC3)[C@@]3(C)c4[nH]c5cc(CCC(=O)N(C)C)ccc5c4CCN3C2=O)cc1OC`, the inhibition was -5.01%. As for `Cc1ccc(S(=O)(=O)CCC(=O)OCC(=O)N(C)Cc2ccccc2)cc1`, the figure is -0.906%; as for `Cc1c(NC(=O)CCCOc2ccccc2)cccc1[N+](=O)[O-]`, 47.4% (active). The value for `CCCCn1c(N)c(N(CCOC)C(=O)c2cccc(S(=O)(=O)N3CCCCC3)c2)c(=O)[nH]c1=O` was -4.58%; that for `CC(=O)c1cccc(-c2ccc(CN3C(CC(C)C)C(=O)N(Cc4cn(CC5CCCCC5)nn4)CCS3(=O)=O)cc2)c1` (stereo unspecified) was -1.77%; that for `CCOC(=O)C1=C(C)N(C[C@@H]2CC[C@@H](Cc3ccc(-c4ccccc4)cc3)O2)C(=O)NC1c1ccc([N+](=O)[O-])cc1` (stereo partly specified) was -2.42%.

Turning to `CCC(Oc1ccccc1C)C(=O)Nc1ccc(S(=O)(=O)Nc2cc(C)on2)cc1` (stereo unspecified), the inhibition is 71.5% (active). `Cn1c(-c2ccccc2)c[n+]2c1CCCCC2`: the inhibition is -4.71%. The value for `NC(=S)N/N=C/c1ccc([N+](=O)[O-])cc1` was 1.65%; that for `CCOC(=O)CNC(=O)/C=C/c1c(Cl)cccc1Cl` was -4.11%; that for `CCN(CC)C(=O)[C@H]1C[C@H](CC(=O)NCC23CC4CC(CC(C4)C2)C3)C(=O)N2CCc3c([nH]c4cc(CCC(=O)N(C)C)ccc34)[C@]12C` was -1.84%. As for `O=C(C[C@H]1C/C=C\C[C@@H](NC(=O)OCC2c3ccccc3-c3ccccc32)C(=O)O[C@@H](c2ccccc2)CNC1=O)N[C@H](CO)Cc1ccccc1`, the figure is 3.89%. For the compound `Fc1ccc(-c2ccc(CNCc3ccccn3)o2)cc1Cl`, the inhibition is 52.7% (active).

Take `Cc1ccc(C(=O)NCCNC(=O)c2ccccc2)cc1`: the inhibition is 10.7%.

In the case of `Cc1cnc(NC(=O)c2ccccn2)s1`, the inhibition is 54.3% (active). The value for `COc1cc(/C=C/c2ccc(/C=C/c3cc(OC)c(OC)c(OC)c3)cc2)cc(OC)c1OC` was -6.47%; that for `O=C1C=CN2CCCC2CC1` (stereo unspecified) was -1.74%. As to `O=C(Cn1cnc2c(OCc3ccccc3)ncnc21)NCc1nc2ccccc2[nH]1`, the inhibition was 9.79%. The value for `C=CCNC(=S)N1CCN(CCN=Cc2c(C)[nH]n(-c3ccc([N+](=O)[O-])cc3)c2=O)CC1` was -1.05%; that for `O=C(COC(=O)COc1cccc(F)c1)NCC1CCCCC1` was -0.678%; that for `Cc1ccc(C(=O)OC(C)CN2CCOCC2)cc1` (stereo unspecified) was 70.2% (active).

With `COc1cccc(NC(=O)c2ccccc2SC)c1`, the inhibition was 0.222%. For `COc1ccccc1-c1sc2ccccc2c1C#CC1(O)CCCCC1`, the inhibition was 0.068%. With `CC(=O)N1CCN(C(=O)C2(NC(=O)Nc3ccc(C)cc3)CCCCC2)CC1`, the inhibition is 48% (active). The value for `Cc1c(NS(=O)(=O)c2cccc(C(=O)Nc3ccc(SC(F)F)cc3)c2)c(=O)n(-c2ccccc2)n1C` was -2.68%; that for `Cc1ccc(C(=O)Nc2ccc3c(c2)OCCO3)cc1S(=O)(=O)N1CCOCC1` was -4.3%; that for `COc1cccc(NC(=O)C(=O)c2cn(CC(=O)N3CCOCC3)c3ccccc23)c1` was -2.58%. As for `COc1ccc2c(c1)C(=O)CC(c1ccccc1)O2` (stereo unspecified), the figure is 16.3%; as for `CCOc1ccc(CCNC(=O)COC(=O)C2CCN(S(=O)(=O)c3ccccc3)CC2)cc1OCC`, -1.05%. Consider `CC(=O)c1ccc(NC(=O)CSC(=S)N2CCCC2)cc1`, for which the inhibition is -3.19%. The value for `CC(C)N(C(=O)[C@H]1C[C@H](CC(=O)NC(C)(C)C)C(=O)N2CCc3c([nH]c4ccc(Cl)cc34)[C@]12C)C(C)C` was 1.76%.

`COc1cccc(CN(C)CC(=O)Nc2ccccc2C(=O)Nc2ccccc2)c1`: the inhibition was -7.24%.

Take `CSc1ccccc1NC(=O)c1ccc2c(c1)CCN2S(C)(=O)=O`: the inhibition is -1.36%. For the compound `Cc1ccc(CS(=O)Cc2ccc(C(=O)N3CCOCC3)o2)cc1` (stereo unspecified), the inhibition is 61.7% (active). As for `COc1ccccc1NC1=NC(c2ccc(Cl)cc2)N=C(N)N1` (stereo unspecified), the inhibition was 2.25%. Take `COc1ccc(CCC(=O)Nc2ccc(Cl)c(S(=O)(=O)N3CCOCC3)c2)cc1OC`: the inhibition was -22.4%. As for `O=C1OCC2=C1C(c1ccc(Cl)cc1)c1cc3c(cc1O2)OCO3` (stereo unspecified), the figure is 7.51%. As for `COc1ccc(/C=C(/NC(=O)c2ccccc2)C(=O)Nc2cccc(C(=O)O)c2)cc1`, the inhibition was -4.34%.

These data come from PubChem BioAssay AID602252 (Broad Institute, 2012).
